EphB4 antag – EphB4-ephrin-B2 interaction antagonism | inhibition, % at 7 µM | EphB4 LBD / TNYL-RAW-Alexa532 peptide, fluorescence polarization | hit rate 0.15% among 97,000;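 active = inhibition above the screen-wide mean inhibition plus 3 SD, cut at about 15% in these data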;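 note: 0% = DMSO wells and 100% = excess unlabeled TNYL-RAW peptide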
CYP2C19 act – increases human CYP2C19 enzyme activity; P33261; recombinant CYP2C19, luciferin-H EGE luminescence; stronger effect = higher value; 0 = fully inhibited enzyme, 1 = untreated enzyme; activation factor at 5 µM; 96,000 tested, under 10 active; AID 1025;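 active = activation factor of at least 2 at 5 µM in the primary screen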;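 note: 0 = wells with 2.5 mM tranylcypromine and 1 = vehicle-only wells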
CYP2C9 inh – blocks human cytochrome P450 2C9 | CYP2C9 Supersomes, luciferin-H conversion, luminescence | hit rate 20% among 96,000 | inhibition, % at 5 µM | AID 777;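 active = blocking of liver enzyme CYP2C9 beyond about 50% at 5 µM, limit read from the data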
Target sequence (P11712 whole entry, looked up): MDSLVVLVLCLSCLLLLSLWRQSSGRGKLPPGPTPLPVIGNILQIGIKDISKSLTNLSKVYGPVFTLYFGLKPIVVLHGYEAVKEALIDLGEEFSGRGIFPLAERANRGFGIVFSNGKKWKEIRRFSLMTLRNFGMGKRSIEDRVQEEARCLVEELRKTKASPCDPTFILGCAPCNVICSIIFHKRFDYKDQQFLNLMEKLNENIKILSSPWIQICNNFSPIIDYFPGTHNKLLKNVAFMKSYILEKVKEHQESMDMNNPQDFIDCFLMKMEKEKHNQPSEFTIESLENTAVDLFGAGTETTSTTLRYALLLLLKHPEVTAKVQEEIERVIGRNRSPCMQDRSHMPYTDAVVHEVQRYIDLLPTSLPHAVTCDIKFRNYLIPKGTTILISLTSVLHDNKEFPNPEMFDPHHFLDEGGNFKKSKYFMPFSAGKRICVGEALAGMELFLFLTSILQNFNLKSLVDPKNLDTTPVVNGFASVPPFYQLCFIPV
CYP2C9 act – CYP2C9 (human) activation. recombinant CYP2C9, luciferin-H conversion, luminescence; stronger effect = higher value; factor 1 = untreated enzyme, 0 = blocked. hit rate 1.4% among 96,000. activation factor at 5 µM. P11712;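 active = activation factor of 2 or more for CYP2C9 at a 5 µM dose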;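 note: 0 = sulfaphenazole-blocked wells and 1 = vehicle-only wells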
CYP2C19 inh – blocks human cytochrome P450 2C19. inhibition, % at 5 µM. AID 778. P33261. CYP2C19 Supersomes, luciferin-H EGE luminescence, 30 min. hit rate 21% among 96,000;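 active = CYP2C19 inhibition above a set limit at 5 µM in the primary screen, cut at about 50% in these data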;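 note: plate controls were negative control wells for no effect and 2.5 mM tranylcypromine positive control for full effect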
* = called active by the depositor; . = no result given. Shown are actives, neighbours in structure and some others; about 27% of the full set was active somewhere.

SMILES | EphB4 antag | CYP2C19 act | CYP2C9 inh | CYP2C9 act | CYP2C19 inh
O=C1c2ccccc2C(=O)N1OCc1ccc(Cl)cc1 | -2 | 0.4 | -13 | 1.1 | 64*
CC(=O)N1CCN=C1SCc1ccc(F)cc1 | -2 | 0.6 | 22 | 0.8 | 39
Cc1nnc(SCC(=O)Nc2nsc(-c3ccc(Cl)cc3)n2)s1 | 6 | 0.9 | -3 | 1 | 7
O=S(=O)(c1cccc(-c2nc3n(n2)Cc2ccccc2-3)c1)N1CCCCC1 | 3 | 0.7 | -1 | 1 | 30
O=C(/C=C/c1ccc(-c2ccccc2[N+](=O)[O-])o1)c1ccc(Br)cc1 | -1 | 0.8 | 13 | 0.9 | 21
Cc1ccc(C(=O)Nc2nc(=O)n(C(=O)c3ccccc3Cl)s2)cc1 | -7 | 0.3 | 94* | 0.1 | 66*
CC1(C)CC(=O)C2=C(C1)NCN(Cc1ccc3c(c1)OCO3)C2 | -2 | 0.9 | 85* | 0.1 | 15
CC(=O)C1C(c2cn(-c3ccccc3)nc2-c2cccs2)NC(=O)NC1(O)C(F)(F)F (stereo not drawn) | -7 | 0.7 | 16 | 0.8 | 34
COc1cc(/C=c2\sc3nc(-c4ccncc4)nn3c2=O)ccc1OC(C)=O | -3 | 0.4 | 76* | 0.2 | 60*
COC(=O)c1cc(NC2c3ccccc3C(=O)N2Cc2ccco2)cc(C(=O)OC)c1 (stereo not drawn) | -4 | 0.2 | 31 | 0.7 | 77*
CCCC[n+]1ccn(-c2nc3ccccc3nc2[N-]S(=O)(=O)c2ccc(C)cc2)c1 | 1 | 0.7 | 72* | 0.3 | 25
Cc1nc2c(ccc3nc(NC(=O)c4ccc5c(c4)OCCO5)sc32)s1 | 4 | 0.8 | 63* | 0.4 | 15
COc1cc(-c2nc3cnccn3c2Nc2ccc3c(c2)OCCO3)ccc1O | . | 0.7 | 43 | 0.6 | 30
COCCCn1c(SCC(=O)NC(C)C)nnc1-c1ccccc1 | -3 | 1 | -6 | 1.1 | 5
COC(=O)c1ccc(-c2sc3nc(N4CCOCC4)c4c(c3c2N)CCCC4)o1 | -1 | 0.4 | 55* | 0.4 | 57*
O=C(CN(Cc1ccc2c(c1)OCO2)C(=O)CNC(=O)c1ccco1)NC1CCCCC1 | 12 | 0.4 | 83* | 0.2 | 61*
CCc1cc2c(=O)c(-c3cnn(-c4ccccc4)c3)coc2c(CN2CCOCC2)c1O | 5 | 0.8 | 74* | 0.3 | 22
Cc1cccc(NC(=O)c2ccccc2NC(=O)Cc2ccccc2)c1C | -1 | . | . | . | .
COc1ccc(C(=O)/C=C(\C)Nc2ccc3c(c2)OCO3)cc1 | 2 | 0.9 | 5 | 0.9 | 11
O=C1c2ccccc2C2(c3ccccc3)NCCN12 (stereo not drawn) | . | 0.9 | 8 | 0.9 | 8
CCOC(=O)C(C)n1cnc2sc3c(c2c1=O)CCC3 (stereo not drawn) | -3 | 0.9 | 5 | 0.9 | 6
COc1cccc(CNC(=O)c2cnc(-c3ccccn3)nc2C(F)(F)F)c1 | -9 | 1 | -17 | 1.2 | 0
COC(=O)C1=C(N)Oc2cc(C)n(CCCn3ccnc3)c(=O)c2C1c1cccc(Cl)c1 (stereo not drawn) | . | 0.2 | 92* | 0.1 | 83*
O=C(O)c1cnc(-c2ccccc2)nc1Sc1ccc(Cl)cc1Cl | 0 | 1.1 | 53* | 0.5 | -7
Cc1nn(CC(=O)NCCN2CCOCC2)c(=O)c2ccccc12 | -2 | 1.1 | -10 | 1.1 | -6
SMILES | EphB4 antag | CYP2C19 act | CYP2C9 inh | CYP2C9 act | CYP2C19 inh
O=C(NC1CCCC1)C(c1c[nH]c2ccccc12)N(C(=O)Cn1nnc(-c2ccc(Cl)cc2)n1)c1ccccc1 (stereo not drawn) | 6 | 0.7 | 67* | 0.3 | 30
c1cn(CC2(Cn3ccnc3)COC2)cn1 | 11 | 1.1 | -3 | 1 | -14
Cc1ccc(C(=O)NCCCn2ccnc2)cn1 | 2 | 0.6 | 10 | 0.9 | 35
Clc1cccc(CSc2nnc(-c3c[nH]c4ccccc34)o2)c1 | 6 | 1 | 27 | 0.7 | -2
COC(=O)C1=C(N)Oc2cc(C)n(Cc3cccnc3)c(=O)c2C1c1cccc(OC)c1OC (stereo not drawn) | 3 | 0.7 | 50* | 0.5 | 35
O=C(NCc1ccco1)N1c2ccccc2Sc2ccccc21 | 0 | 0.5 | 58* | 0.4 | 50*
CCOC(=O)N1CCC(NC(=O)c2ccc3nc4ccccc4c(=O)n3c2)CC1 | 1 | 1 | 17 | 0.8 | -1
COc1ccc(Nc2cc(C(=O)NCCCN3CCOCC3)c3ccccc3n2)c(OC)c1 | 1 | 1 | 25 | 0.7 | 3
CCCN1CCCc2cc(CN(CCCN3CCOCC3)C(=O)Nc3ccc(OCC)cc3)ccc21 | 1 | 0.9 | 8 | 0.9 | 9
COc1ccc(NC(=O)C2C3C=CC(C3)C2C(=O)NCc2ccco2)cc1 (stereo not drawn) | -3 | 0.3 | 37 | 0.6 | 67*
